RORgamma inh: qHTS for inhibitors of ROR gamma transcriptional activity; 310,000 compounds, 5.4% hits; AID 2551, 2010; Drosophila S2 Gal4-RORgamma UAS-luciferase reporter, 20 h; Potency, µM (top dose mostly 53.6 µM), for inactives: at the top dose activity change, negative = inhibition, most hits filed as inhibitors; Nuclear receptor ROR-gamma (Mus musculus), P51450; further: nearly all actives have a fitted effect of over 60% in size
Target sequence (P51450 whole entry, looked up, the tested form may be a part): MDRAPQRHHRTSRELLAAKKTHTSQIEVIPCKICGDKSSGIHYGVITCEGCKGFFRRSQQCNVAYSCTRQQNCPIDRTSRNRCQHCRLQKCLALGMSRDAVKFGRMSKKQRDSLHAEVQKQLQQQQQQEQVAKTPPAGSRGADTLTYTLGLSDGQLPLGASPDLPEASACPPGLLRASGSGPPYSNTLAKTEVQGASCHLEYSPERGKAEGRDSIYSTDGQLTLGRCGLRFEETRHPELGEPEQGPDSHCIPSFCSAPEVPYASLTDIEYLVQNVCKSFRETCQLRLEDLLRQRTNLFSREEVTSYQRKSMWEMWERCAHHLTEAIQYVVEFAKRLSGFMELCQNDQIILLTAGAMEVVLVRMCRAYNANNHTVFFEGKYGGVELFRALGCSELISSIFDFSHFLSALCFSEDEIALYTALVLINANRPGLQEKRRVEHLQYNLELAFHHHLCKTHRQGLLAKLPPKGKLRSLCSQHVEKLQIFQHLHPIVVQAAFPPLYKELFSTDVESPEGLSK
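Read-out: Photinus luciferase luminescence; inhibitors lower reporter signal. Insect Schneider cells with Gal4-ROR gamma fusion under metallothionein promoter, UAS reporter; 700 uM final copper sulfate induction, 20 hr, ambient temperature.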
TDP1 cell CPT: qHTS for Inhibitors of human tyrosyl-DNA phosphodiesterase 1 (TDP1): qHTS in cells in presence of CPT; chicken DT40 Tdp1-/-;hTDP1 cells + 20 nM CPT, ATP luminescence, 48 h; 420,000 compounds, 12% hits; Potency, µM (doses to about 46.2 µM), inactives show top-dose activity change, negative = growth inhibition, actives largely listed as inhibitors; further: nearly all actives have a fitted effect of over 55% in size
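Chicken DT40 Tdp1-/- cells stably complemented with human TDP1 were seeded at 400 cells/well in medium containing 20 nM camptothecin, exposed to pin-transferred compounds, and grown at 37 °C for at least 48 hr. Viability was read as ATP luminescence.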
TDP1 cell noCPT: qHTS for Inhibitors of human tyrosyl-DNA phosphodiesterase 1 (TDP1): qHTS in cells in absence of CPT; 420,000 compounds, 15% hits; DT40 Tdp1-/- hTDP1 cells, no CPT, ATP luminescence, 48 h; AID 686978, 2013; Potency, µM (series often up to 46.2 µM), inactives show at the highest dose activity change, negative = growth inhibition, usual class: inhibitors; further: nearly all actives have a fitted effect of over 55% in size
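Seeded 400 DT40-hTDP1 cells/well (vehicle DMSO, no 20 nM CPT); pinned compounds; ≥48 hr at 37 °C; CellTiter-Glo luminescence as viability measure.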
TDP1 inh: qHTS Assay for Inhibitors of Tyrosyl-DNA Phosphodiesterase (TDP1) | Tyrosyl-DNA phosphodiesterase 1 (Homo sapiens), Q9NUW8 | recombinant TDP1, AlphaScreen DNA substrate cleavage | Potency, µM (top dose mostly 130 µM), for the others: at the top dose activity change, negative = inhibition, actives largely listed as inhibitors | 350,000 compounds, 0.28% hits; further: nearly all actives have a fitted effect of over 40% in size
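Recombinant E. coli-expressed Tdp1 (1 nM) preincubated with compound 15 min at RT, then 5'-biotin/3'-phosphotyrosine-FITC DNA substrate (15 nM) added for 5 min. AlphaScreen beads (10 ug/ml) added, 10 min RT; tyrosine-FITC cleavage read as signal loss.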
Gal4-VP16 FLuc: VP16 counterscreen qHTS for inhibitors of ROR gamma transcriptional activity; Potency, µM (series often up to 53.6 µM), inactives show at the top dose activity, negative = inhibition, usual class: inhibitors; Drosophila S2 Gal4-VP16 UAS-luciferase, luminescence, 20 h; 310,000 compounds, 3.5% hits;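 further: Gal4-VP16 expression switched on by copper sulfate through the metallothionein promoter; nearly all actives have a fitted effect of over 50% in size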
An asterisk follows results filed as active; ? = inconclusive; . = no result given; [ ] = remark or other dose. The list is not random: actives were taken first. Their share in the collection is about 19%. The call rests on the fitted dose curve; in most records, active means well fitted curve in the direction sought with a large enough effect; inconclusive means small, poorly fitted or top-dose-only effect, or another doubt; inactive means no such curve, though single readings can be large; an effect the other way counts as inactive or inconclusive. On the % scale 0 is the no-effect control and ±100 the full control effect; potency means the concentration at half of the fitted maximal effect.

SMILES | RORgamma inh | TDP1 cell CPT | TDP1 cell noCPT | TDP1 inh | Gal4-VP16 FLuc
O=C(Cn1nnc(-c2ccc(CN3CCOCC3)cc2)n1)Nc1nc(-c2ccccc2)cs1 | 31% | ? | 21µM* | 9% | -1%
Fc1ccc(CNC(=S)Nc2ccc(Cl)cc2Cl)cc1 | 4µM* | ? | ? | -1% | 5.6µM*
CC(=O)C1=CCC(c2ccc(F)cc2)N(S(=O)(=O)c2ccc(C)cc2)C1 (stereo not given) | . | ? | 18µM* | . | .
COc1ccc(CCn2c(-c3cc([N+](=O)[O-])cc([N+](=O)[O-])c3)nc3nc4ccccc4nc32)cc1OC | -7% | ? | 23µM* | -3% | -2%
S=c1nc2c(n[nH]1)c1ccccc1n2CCc1ccccc1 | 2.2µM* | ? | ? | . | 1.4µM*
CCCn1c(C)cc(C(=O)COC(=O)c2ccc(Cl)c(S(=O)(=O)N3CCCC3)c2)c1C | 39% | 23µM* | 15µM* | 6% | 4%
CCOc1ccc(C2CC(=O)Nc3c2c(=O)nc(SCc2ccccc2C)n3C)cc1OC (stereo not given) | . | 9.2µM* | 5.8µM* | 5% | .
Cc1ccc(C)c(S(=O)(=O)NCc2ccc(C(=O)N3CCCCC3C)cc2)c1 (stereo not given) | 38% | ? | 23µM* | 4% | 5%
COc1ccccc1CCNC(=O)C(=O)NCC(c1ccco1)S(=O)(=O)c1cccs1 (stereo not given) | . | 21µM* | ? | 3% | .
COc1cccc(OCC(O)CN2CCN(C(c3ccccc3)c3ccccc3)CC2)c1 (stereo not given) | . | ? | 13µM* | . | .
Cc1ccccc1NC(=S)NCCO | 24% | 4% | 15% | 5% | -3%
C=C1C(=O)O[C@@H]2C3OC3(C)CC/C=C(\C)CC[C@@H]12 (stereo not given in full) | ? | 11µM* | 11µM* | 12%[56.1 µM] | 28µM*
COc1ccc(C(=O)N(CN2CCCC2=O)c2ccc(C)cc2)cc1 | 28% | ? | 15µM* | 4% | -10%
CCN(CC)c1nc(C)nc2c1cnn2CCc1ccccc1 | 11% | ? | 15µM* | -1% | 19%
COC(C[C@@H](O)[C@@H](C)[C@H](O)COCc1ccccc1)OC | 16% | 1% | -17% | -1% | 0%
CCCCc1ccc(NC(=S)NCc2cccnc2)cc1 | ? | ? | ? | -8% | ?
O=C1NC(c2ccc3c(c2)OCO3)Nc2ccccc21 (stereo not given) | 36% | 23µM* | 16µM* | 1% | -2%
Cn1c(=O)cc(SCC(=O)N2CCN(c3ccccc3F)CC2)c2cc(Cl)ccc21 | . | ? | ? | 5% | .
COc1ccccc1[C@@H]1C(c2ccccc2)=NN(c2ccc(Br)cc2)[C@H]1C(=O)N1CCOC1=O | -21%[40.7 µM] | ? | -6% | -7%[56.1 µM] | -4%[40.7 µM]
N#Cc1c2c(c(NCc3ccco3)n3c1nc1ccccc13)CCC2 | -12% | -59% | 21µM* | -2% | 10%
CSc1nnc(C(C)(C)C)c(=O)n1/N=C/c1c(O)ccc2ccccc12 | 10µM* | 6% | -4% | 5% | ?
Cc1sc2ncnc(Oc3ccc(-n4ccnc4)cc3)c2c1C | -35% | ? | ? | 5% | -7%
COC(=O)c1ccc(CSc2nc(C)nc3sc(C)c(C)c23)o1 | ? | 15µM* | 10µM* | -1% | 4µM*
CC1CC1C(=O)Nc1nc2ccc(S(C)(=O)=O)cc2s1 (stereo not given) | 42% | -6% | ? | 13% | -17%
O=C1c2ccccc2NC2CCCCC12 (stereo not given) | -18% | ? | 23µM* | 4% | ?
SMILES | RORgamma inh | TDP1 cell CPT | TDP1 cell noCPT | TDP1 inh | Gal4-VP16 FLuc
COc1ccc2cc(OCC(=O)NNC(=O)Nc3ccc(OC)c(OC)c3)ccc2c1 | -5% | -10% | -1% | -11% | 2%
Cc1cc(=O)oc2cc(OCC(=O)NCCCn3ccnc3)ccc12 | -1% | 18% | -8% | 3% | -2%
CC(=O)c1c(CC(=O)O)[nH]n(-c2nc3ccccc3s2)c1=O | 0% | ? | ? | . | 2%
O=C(NCCc1c[nH]c2ccccc12)Nc1ccccc1C(F)(F)F | . | 23µM* | ? | 5% | .
Cc1nnc(SCc2cc(=O)[nH]c(/N=C(\N)Nc3ccccc3)n2)s1 | 27% | ? | 21µM* | . | 3%
O=S1(=O)CC(N2CCN(c3ncccn3)CC2)CN1Cc1ccc(F)cc1 (stereo not given) | . | -9% | -12% | . | .
CCCC(=NCCc1c(C)[nH]c2ccccc12)C1=C(O)CC(c2ccccc2)CC1=O (stereo not given) | 33% | 0.58µM* | 1.3µM* | 5% | -14%
Cc1ccc(C)c(N2CCN(C3CCCCC3NS(=O)(=O)c3ccccc3)CC2)c1 (stereo not given) | 4% | 7.3µM* | 4.6µM* | -2% | -3%
O=C(Cn1c(=O)oc2cc(S(=O)(=O)N3CCCCC3)ccc21)N1CCc2ccccc2C1 | 11% | -27% | ? | 6% | -9%
CC(C)(O)C1=NOC(c2ccccc2)C1 (stereo not given) | -6% | -1% | -25% | 0% | -13%
COc1ccc(-c2c3c(=O)n(C)c(=O)n(C)c3c3n2-c2ccccc2NC3c2ccc(O)cc2O)cc1 (stereo not given) | . | 16µM* | 16µM* | 3% | .
CCN(CC)CC(=O)Nc1nc(-c2ccc(Cl)cc2)cs1 | 8.9µM* | ? | ? | 7% | 20µM*
CCC1CCc2nc3sc(C(=O)Nc4cccc(F)c4)c(N)c3cc2C1 (stereo not given) | . | 3.3µM* | 2.1µM* | . | .
O=C(NCC(=O)N(Cc1cccs1)C(C(=O)NC1CCCCC1)c1ccco1)c1ccco1 (stereo not given) | -25% | -19% | -25% | -1% | 0%
CC(/C=C/C=C/c1ccccc1)=N/NC(=O)c1ccc2c(c1)OCCO2 | -19% | -6% | -25% | 4% | 8%
O=C(Nc1ccccc1F)C(Cc1ccccc1)n1cccc1 (stereo not given) | . | ? | 15µM* | 9% | .
Nc1cc2ccncc2c2ccccc12 | -42% | ? | 10µM* | -1% | -23%
Cn1c(/C=N/O)nc2ccccc21 | -5% | 9% | 4% | . | -9%
CC(Nc1nc(-c2ccc(F)cc2)cs1)c1nc2cc(Cl)c(Cl)cc2n1CCOCCO (stereo not given) | . | 23µM* | 21µM* | . | .
O=C(Nc1ccccc1)C1=C[C@H](c2csc3ccccc23)C[C@H](OCCCCO)O1 | 40% | ? | ? | 5% | 3%
CCN(C(=O)COC(=O)CNS(=O)(=O)c1ccc2ccccc2c1)C1CCCCC1 | . | -23% | -28% | . | .

Source: PubChem (National Center for Advancing Translational Sciences (NCATS))
